Source: PubChem BioAssay
MITF inh: blocks human microphthalmia-associated transcription factor | O75030 | AlphaScreen MITF homodimerization, bead proximity signal | inhibition, % at 2.6 µM | hit rate 0.91% among 650,000 | AID 1259374; in the data active means inhibition above about 50%;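 further: 0% = vehicle wells with protein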
Target sequence (O75030 whole entry, looked up): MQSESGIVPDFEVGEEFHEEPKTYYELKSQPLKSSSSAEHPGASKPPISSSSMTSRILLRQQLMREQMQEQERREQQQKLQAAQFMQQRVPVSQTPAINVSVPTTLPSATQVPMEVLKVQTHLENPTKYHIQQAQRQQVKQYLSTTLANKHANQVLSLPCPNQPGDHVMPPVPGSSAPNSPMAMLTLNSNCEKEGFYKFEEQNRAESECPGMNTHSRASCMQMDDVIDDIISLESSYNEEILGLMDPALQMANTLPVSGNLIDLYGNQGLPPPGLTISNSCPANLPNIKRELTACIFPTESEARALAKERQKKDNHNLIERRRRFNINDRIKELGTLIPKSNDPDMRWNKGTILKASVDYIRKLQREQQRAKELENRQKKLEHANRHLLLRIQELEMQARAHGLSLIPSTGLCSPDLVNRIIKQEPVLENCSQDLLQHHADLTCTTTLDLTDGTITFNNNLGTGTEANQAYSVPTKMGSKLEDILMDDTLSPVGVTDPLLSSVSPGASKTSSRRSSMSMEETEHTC
GPR151 activ: activators of human GPR151; Q8TDV0; PathHunter beta-arrestin GPR151 cells, luminescence; AID 1508602; hit rate 1% among 650,000; activation, % at 11.2 µM; in the data active means activation above about 4.9%;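 further: 0% = median of compound wells and 100% = cells with positive control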
FBW7 activator: activators of human E3 ligase FBW7. AlphaScreen FBW7–phospho-cyclin E peptide binding, activator screen. normalized activity (activation), % at 26.1 µM. hit rate 0.13% among 650,000. AID 1259310; in the data active means normalized activity above about 1.9%;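 further: purified mutant Fbw7 with reduced substrate affinity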
TEAD-YAP block: TEAD-YAP interaction inhibition; hit rate 1.4% among 640,000; HEK-TIYL cells, TEAD-Gal4/YAP UAS-luciferase luminescence; inhibition, % at 9.12 µM; AID 1259422; in the data active means inhibition above about 32%;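 further: 0% = median of test compound wells and 100% = reference inhibitor wells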
MITF inh conf: confirmation of human MITF inhibitors | hit rate 16% among 4,700 | AID 1259372 | inhibition, % at 2.6 µM | shares compounds with MITF inh | AlphaScreen MITF homodimerization, biotin/His-MITF beads;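 active means inhibition above a cutoff derived from the DMSO control wells, cut at about 28% in these data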;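 further: 0% = MITF dimer wells with DMSO only; inhibitors lower the bead chemiluminescence by keeping MITF from dimerizing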
AlphaScreen DR: counter-screen: compounds optically interfering with AlphaScreen; shares compounds with MITF inh; AlphaScreen optical interference counterscreen, cell-free; IC50, µM; hit rate 6% among 480; call rule not given here
AlphaScreen intf2: counter-screen: compounds optically interfering with AlphaScreen; shares compounds with MITF inh; LysRS AlphaScreen counterscreen, signal interference, triplicate; inhibition, % at 2.6 µM; hit rate 7.6% among 4,700; AID 1259376;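 active means inhibition above a cutoff derived from the DMSO control wells, cut at about 30% in these data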
The depositor's hits bear a star; . = no result shown; ! = a repeat was not active. Compounds with a hit are over-represented: about 3.4% of the library has one in this group of screens.

SMILES	MITF inh	GPR151 activ	FBW7 activator	TEAD-YAP block	MITF inh conf	AlphaScreen intf2	others
C=CCn1c(SCC(=O)NCc2ccc3c(c2)OCO3)nc2sc3c(c2c1=O)CCC3	-5.3	-0.6	-0.1	-11.3	.	.
CCN(C(=O)c1cn(C)c(=O)c2cc(OC)c(OC)cc12)c1cccc(Cl)c1	18.3	1.4	0.1	-7.2	.	.
COc1ccc(C(=O)NCc2nnc(SCC(=O)N3N=C(c4ccc(OC)cc4)CC3c3cccc(OC)c3OC)n2C)cc1 (centres undefined)	3.3	-0.6	0.0	-7.4	.	.
Oc1c(Cl)cc(CN2CCCCC2)c2cccnc12	109.7*	1.2	-1.0	83.2*	109.7*	100.6*
CCOC(=O)N1CCN(Cc2ccc(OC)c(Br)c2)CC1	2.0	-0.8	0.0	-5.4	.	.
Cc1cc(NC(=O)CSc2nc3ccsc3c(=O)n2Cc2ccc3c(c2)OCO3)n[nH]1	19.4	1.9	0.7	12.2	.	.
CC(=O)Nc1ccc(S(=O)(=O)Nc2ccc(S(=O)(=O)N3CCc4ccccc43)cc2)cc1	8.8	0.2	0.2	16.8	.	.
c1ccc(-c2ccccc2OCCCCN2CCOCC2)cc1	77.3*	1.9	-0.3	-3.2	-9.6	-4.0
O=C1c2c(O)cccc2Cc2cccc(O)c21	85.9*!	-0.6	-0.1	0.5	115.5*	-22.9	AlphaScreen DR=>6.48
CC(=O)Nc1ccc(CN2CCN(C)CC2)cc1	79.9*	-0.7	-0.2	-4.4	2.6	18.8
CCC(C)N(C(=O)c1ccc([N+](=O)[O-])cc1)C(C)CC (centres undefined)	-17.9	-1.5	0.0	1.5	.	.
CC(C)c1ccc(NC(=O)C2C3C=CC4(O3)C2C(=O)N(C2CC2)C4C(=O)NC2CCCCC2C)cc1 (centres undefined)	5.3	1.7	0.1	-2.3	.	.
CC(C(=O)Nc1ncccn1)(C(F)(F)F)C(F)(F)F	-9.7	0.3	0.0	-3.2	.	.
COCCn1nnnc1C(C(C)C)N1CCSCC1 (centres undefined)	59.4*	0.4	0.2	4.6	12.3	11.9
O=C(CN1C(=O)/C(=c2/sc3nc4ccccc4n3c2=O)c2ccccc21)Nc1ccc(F)cc1	4.0	1.8	-0.1	4.9	.	.
COc1cc2nc(Nc3nc4ccccc4n3C)nc(Nc3cc(OC)c(OC)c(OC)c3)c2cc1OC	-8.6	2.1	-0.2	27.6	.	.
COc1ccc(C(=O)NC2CCCCC2)cc1S(=O)(=O)N1CCC(C)CC1	66.5*	0.1	-0.2	0.5	10.4	13.2
CCOc1cc(Br)cc(/C=N/NC(=O)C2COc3ccccc3O2)c1O (centres undefined)	15.0	2.2	-0.1	23.6	.	.
CCn1cnc2sc(C(=O)Nc3cc(Oc4ccc(Cl)c(C)c4)cc([N+](=O)[O-])c3)c(C)c2c1=O	-2.0	0.0	0.0	-2.7	.	.
CCOC(=O)C1=C(C)OC(N)=C(C#N)C1c1ccc(-c2ccccc2)cc1 (centres undefined)	-4.2	-1.1	-0.1	0.5	.	.
Cc1nc2ccccn2c1C(=O)N/N=C/c1ccc(Cl)cc1Cl	-8.5	-0.2	-0.1	11.3	.	.
O=C(O)COc1coc(CN2CCN(c3cccc(Cl)c3)CC2)cc1=O	-13.7	-1.7	-0.1	5.4	.	.
Cc1ccc(NC(=O)CN2CCN(c3ccc(O)cc3)CC2)c(Br)c1	-3.3	-1.2	0.0	-0.5	.	.
COC(=O)c1ccccc1NS(=O)(=O)c1ccc2[nH]c(=O)c(=O)[nH]c2c1	67.6*	-0.5	-0.1	-3.2	-0.8	1.3
COc1cccc(C(=O)Nc2cccc(N=C(N)CCC(=O)O)c2)c1	-17.3	-0.8	-0.1	11.1	.	.
SMILES	MITF inh	GPR151 activ	FBW7 activator	TEAD-YAP block	MITF inh conf	AlphaScreen intf2	others
COCCn1c(SCC(=O)Nc2nnc(C)s2)nnc1-c1cccs1	7.7	1.0	0.0	-3.3	.	.
CS(=O)(=O)N1CCN(C2CCCCC2)CC1	58.2*	-0.2	0.3	-5.2	-1.1	-0.4
Oc1ccc(CNc2ccccc2Cl)c2cccnc12	67.7*	-0.1	-1.7	15.8	51.0*	92.1*
COc1cc(CN2CCN(Cc3ccc(Br)cc3)CC2)cc2c1OCO2	69.4*	0.1	-0.4	-4.5	3.5	17.7
CC(C)c1cccc(OCCCN2CCOCC2)c1	56.0*	2.7	0.4	-1.3	14.3	14.7
COc1ccc(CN2CCN(Cc3ccco3)CC2)cc1OC	71.2*	0.7	0.1	2.1	-16.3	2.3
O=C(Cc1ccccc1F)NC1(c2ccc3c(c2)OCO3)CCCC1	-4.5	-0.4	-0.2	-5.0	.	.
COc1cccc(NC(=O)CN(C)CC(=O)Nc2ccc(C)c(F)c2)c1	91.2*	0.7	-0.3	3.4	10.4	20.1
Cc1cc([N+](=O)[O-])ccc1NC(=O)/C(C#N)=C/c1cccc([N+](=O)[O-])c1	9.0	0.1	-0.1	3.7	.	.
CC(=O)Nc1ccc(C(=O)Nc2ccc(CC(=O)O)cc2)cc1	3.4	0.0	0.0	2.0	.	.
CCCN1CCC(N2CCN(c3ccc([N+](=O)[O-])cc3)CC2)CC1	54.7*	0.4	0.0	-2.5	10.6	17.8
CCOc1cc(C=O)ccc1OCC(=O)OC	8.7	0.9	0.0	-7.3	.	.
c1ccc(CN2CCC(c3ccncc3)CC2)nc1	9.4	0.3	-0.2	3.3	.	.
O=C(CNCCN1CCCCC1)Nc1ccc(N2CCCCCC2)cc1	90.8*	0.0	-0.1	0.9	8.2	34.4*
C=CCc1cc(OC)ccc1OCCCCn1ccnc1	78.1*	-1.5	0.0	4.4	8.7	10.5
Cc1cc(C(C)(C)C)oc1C(=O)N1CCn2c(nnc2C2CC2)C1	3.0	1.4	0.2	-8.3	.	.
CCOC(=O)CNC(=O)C(Cc1ccccc1)NC(=O)OCc1ccccc1 (centres undefined)	-4.8	0.4	-0.1	4.2	.	.
COc1ccc(OC)c(S(=O)(=O)n2nc(-c3ccc(Cl)cc3)cc2N)c1	-16.3	1.1	-0.1	0.5	.	.
c1ccc(-c2cnc3c(N4CCOCC4)nccn23)cc1	13.0	0.3	0.4	-51.0	.	.
FC(F)(F)c1ccccc1CN1CCN(Cc2cccc(Cl)c2)CC1	68.6*	1.2	-0.2	-6.2	17.8	21.9
O=C(c1cccs1)N1CCN(Cc2ccccc2C(F)(F)F)CC1	69.9*	0.5	0.0	3.9	-5.1	0.1
CCC(O)C1CCN(C(=O)CC2(c3ccccc3C)CC(=O)N(CC)C2=O)CC1 (centres undefined)	7.8	0.3	0.1	3.9	.	.
O=C(NNS(=O)(=O)c1ccc2ccccc2c1)c1ccc(Br)cc1	3.7	0.9	0.0	-6.0	.	.
CCN1CCN(CCCOc2ccc3c(c2)CCC3)CC1	61.2*	0.1	0.1	6.3	4.5	4.8
CN(C)CC(C)(C)CNCC(=O)Nc1ccc2c(c1)OC(F)(F)O2	55.5*	1.6	-0.1	3.4	-11.3	-1.8
SMILES	MITF inh	GPR151 activ	FBW7 activator	TEAD-YAP block	MITF inh conf	AlphaScreen intf2	others
O=C(CNCC1CCCO1)Nc1ccccc1N1CCCCC1 (centres undefined)	60.0*	0.0	-0.1	3.3	11.7	11.3
COc1cc(Nc2ccc(NC(=O)c3cccc(F)c3)cc2)nc(C)n1	56.8*	1.1	-0.1	15.4	-4.7	-6.0
Cn1nnnc1SCc1cnc(-c2ccccc2)s1	10.0	-0.6	0.2	-13.9	.	.
Cn1c(=O)c2c(nc(Sc3nc4ccccc4[nH]3)n2Cc2ccc(Cl)cc2Cl)n(C)c1=O	7.3	-2.5	0.0	-0.2	.	.
O=C(NCCO)c1ccc2nc(-c3ccco3)c(-c3ccco3)nc2c1	73.9*	-0.9	-1.5	6.6	83.2*	23.9	AlphaScreen DR=>6.48
COc1ccc(CN2CCN(Cc3cccc([N+](=O)[O-])c3)CC2)cc1OCc1ccccc1	69.2*	0.2	-0.3	-1.4	5.5	-1.5
